PubChem BioAssay AID1159580 (chemical genetic matrix, 2015)
“And” between values parts separate entries of the source, which are not always exact repeats. Equal entries are not always repeated. Hit rate of the full screen: of about 5,500 compounds, about 2,000 (36%) were called active. Inconclusive results (about 18%) are left out. Cut-off read from the data, not from the text of the source: active = normalized growth mostly below about 0.91 (no sharp cut-off); inconclusive = no clear call, values can overlap the other calls; inactive = mostly above about 0.92. This is one part of the list.

Assay: chemical genetic growth profiling, strain panel (AID 1159580);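 note: tested at 20 µM; growth read once vehicle control cultures reached saturation at 30 °C; 1 = growth at the plate median or of vehicle wells; lower values mean less growth of the strain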
Details: S. cerevisiae deletion strains, growth OD

Measured: normalized growth

CC(C)NCC(O)c1ccc2ccccc2c1 (stereo not drawn)
inactive: locus YAL013W, strain DEP1, stronger effect = lower value 1.02 | locus YAL021C, strain ccr4, stronger effect = lower value 0.992 | locus YAL026C, strain drs2, stronger effect = lower value 1.01 | locus YAL030W, strain snc1, stronger effect = lower value 1 | locus YBL061C, strain skt5, stronger effect = lower value 0.998 | locus YBR009C, strain hhf1, stronger effect = lower value 0.985 | locus YBR021W, strain FUR4, stronger effect = lower value 1.02 | locus YBR023C, strain chs3, stronger effect = lower value 1 | locus YBR171W, strain sec66, stronger effect = lower value 1 | locus YBR229C, strain ROT2, stronger effect = lower value 1.01 | locus YBR231C, strain swc5, stronger effect = lower value 0.99 | locus YBR279W, strain paf1, stronger effect = lower value 0.998 | locus YCL011C, strain gbp2, stronger effect = lower value 1 | locus YCL016C, strain dcc1, stronger effect = lower value 1 | locus YCL029C, strain bik1, stronger effect = lower value 0.999 | locus YCL061C, strain MRC1, stronger effect = lower value 1.01 | locus YCL069W, strain vba3, stronger effect = lower value 1 | locus YCR088W, strain abp1, stronger effect = lower value 1.01 | locus YDL005C, strain med2, stronger effect = lower value 0.999 | locus YDL035C, strain GPR1, stronger effect = lower value 1.02 | locus YDL040C, strain nat1, stronger effect = lower value 0.987 | locus YDL074C, strain BRE1, stronger effect = lower value 1.04 | locus YDL101C, strain DUN1, stronger effect = lower value 1.01 | locus YDL134C, strain PPH21, stronger effect = lower value 1.02 | locus YDL185W, strain tfp1, stronger effect = lower value 1 | locus YDL192W, strain arf1, stronger effect = lower value 1 | locus YDR001C, strain nth1, stronger effect = lower value 1 | locus YDR069C, strain doa4, stronger effect = lower value 0.987 | locus YDR101C, strain arx1, stronger effect = lower value 1.01 | locus YDR137W, strain rgp1, stronger effect = lower value 0.987 | locus YDR159W, strain sac3, stronger effect = lower value 0.971 | locus YDR162C, strain NBP2, stronger effect = lower value 1.03 | locus YDR195W, strain ref2 0.966 | locus YDR297W, strain sur2, stronger effect = lower value 0.998 | locus YDR318W, strain mcm21, stronger effect = lower value 0.992 | locus YDR334W, strain swr1, stronger effect = lower value 1 | locus YDR335W, strain msn5, stronger effect = lower value 0.999 | locus YDR388W, stronger effect = lower value 0.994 | locus YDR392W, strain spt3, stronger effect = lower value 0.918 | locus YDR502C, strain sam2, stronger effect = lower value 0.995 | locus YEL003W, strain gim4, stronger effect = lower value 1.01 | locus YEL037C, strain rad23, stronger effect = lower value 1 | locus YEL061C, strain CIN8 (second series), stronger effect = lower value 0.996 | locus YEL061C, strain CIN8, stronger effect = lower value 1 | locus YER015W, strain faa2, stronger effect = lower value 0.992 | locus YER016W, strain bim1, stronger effect = lower value 0.997 | locus YER110C, stronger effect = lower value 0.994 | locus YER111C, strain swi4, stronger effect = lower value 1 | locus YER155C, strain BEM2 (second series), stronger effect = lower value 0.998 | locus YER155C, strain BEM2, stronger effect = lower value 1.01 | locus YER167W, strain BCK2, stronger effect = lower value 1.01 | locus YFR010W, strain ubp6, stronger effect = lower value 1 | locus YGL078C, strain dbp3, stronger effect = lower value 0.992 | locus YGL086W, strain mad1, stronger effect = lower value 1 | locus YGL167C, strain pmr1, stronger effect = lower value 1 | locus YGL173C, strain kem1, stronger effect = lower value 0.999 | locus YGL227W, strain vid30, stronger effect = lower value 0.992 | locus YGL240W, strain doc1, stronger effect = lower value 0.995 | locus YGL248W, strain PDE1, stronger effect = lower value 1.01 | locus YGL253W, strain hxk2, stronger effect = lower value 0.998 | locus YGR135W, strain pre9, stronger effect = lower value 0.983 | locus YGR252W, strain gcn5, stronger effect = lower value 0.973 | locus YHR013C, strain ard1, stronger effect = lower value 0.952 | locus YHR027C, strain rpn1, stronger effect = lower value 1 | locus YHR030C, strain SLT2, stronger effect = lower value 1.01 and 1.02 | locus YHR079C, strain IRE1 (second series), stronger effect = lower value 0.99 | locus YHR079C, strain IRE1, stronger effect = lower value 1.02 | locus YHR094C, strain hxt1, stronger effect = lower value 0.99 | locus YHR129C, strain ARP1, stronger effect = lower value 1.02 | locus YHR142W, strain chs7, stronger effect = lower value 1 | locus YHR200W, strain rpn10, stronger effect = lower value 0.994 | locus YIL066C, strain RNR3, stronger effect = lower value 1.02 | locus YIL073C, strain SPO22, stronger effect = lower value 1.01 | locus YIL125W, strain kgd1, stronger effect = lower value 0.999 | locus YIR030C, strain dcg1, stronger effect = lower value 0.998 | locus YJL092W, strain hpr5, stronger effect = lower value 1.01 | locus YJL095W, strain BCK1 (second series), stronger effect = lower value 0.999 | locus YJL095W, strain BCK1, stronger effect = lower value 1.02 and 1.03 | locus YJL115W, strain asf1, stronger effect = lower value 0.996 | locus YJL129C, strain trk1, stronger effect = lower value 1.01 | locus YJL134W, strain LCB3, stronger effect = lower value 1 | locus YJL154C, strain vps35, stronger effect = lower value 0.992 | locus YJL164C, strain tpk1, stronger effect = lower value 1 | locus YJL166W, strain qcr8, stronger effect = lower value 1 | locus YJL168C, strain set2, stronger effect = lower value 0.991 | locus YJL187C, strain SWE1 (second series), stronger effect = lower value 1.03 | locus YJL187C, strain SWE1, stronger effect = lower value 1 | locus YJR043C, strain POL32, stronger effect = lower value 1.05
